High-throughput results deposited in PubChem BioAssay by several laboratories.
CHT inh: inhibitors of human choline transporter CHT; CHT-expressing cells, membrane potential dye, choline response; hits give low values; B-score at 10 µM; 310,000 compounds, 0.86% hits;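 active means B-score over 3 SD under the library average, and starting fluorescence ratio not unusually high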;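 further: choline stimulus applied at its EC90 after an EC20 pre-addition; B-score computed on integrated fluorescence ratio after choline addition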
Target sequence (Q9GZV3 whole entry, looked up): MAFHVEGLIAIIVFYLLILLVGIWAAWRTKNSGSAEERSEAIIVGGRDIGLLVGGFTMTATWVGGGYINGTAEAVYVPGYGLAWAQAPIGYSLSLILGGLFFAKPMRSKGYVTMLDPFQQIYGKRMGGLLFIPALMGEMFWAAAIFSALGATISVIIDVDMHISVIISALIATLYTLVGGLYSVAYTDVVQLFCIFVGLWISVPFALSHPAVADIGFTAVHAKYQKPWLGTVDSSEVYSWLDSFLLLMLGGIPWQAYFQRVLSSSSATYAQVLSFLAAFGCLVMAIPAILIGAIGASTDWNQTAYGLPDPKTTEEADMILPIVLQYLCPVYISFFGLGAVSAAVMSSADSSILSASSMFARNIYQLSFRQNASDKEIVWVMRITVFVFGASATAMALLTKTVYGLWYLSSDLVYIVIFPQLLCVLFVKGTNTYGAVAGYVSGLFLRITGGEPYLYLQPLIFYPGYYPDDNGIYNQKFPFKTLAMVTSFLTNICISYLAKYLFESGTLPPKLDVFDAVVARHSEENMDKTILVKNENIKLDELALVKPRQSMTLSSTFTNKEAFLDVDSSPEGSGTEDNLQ
MIN6 prolif: inducers of beta-cell replication in MIN6 cells; proliferation, % at 10 µM; 330,000 compounds, 0.29% hits; AID 2380; MIN6 cells proliferation, ATPlite luminescence, 48 h; cells starved in 0.2% serum; 100% = growth in 10% serum;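 active means compounds whose signal lies at least 3.5 SD above the mean of all wells on their plate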
H9c2 TAG inh: reduces triacylglycerol accumulation in H9c2 cells | Nile Red lipid (TAG) fluorescence; cells loaded with 200 µM oleic acid | inhibition, % at 12.5 µM | 230,000 compounds, 0.66% hits | AID 651582;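 active means pattern-corrected inhibition of lipid staining of at least 50% with the nuclear-stain viability signal not falling by more than 50%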
CHT allo act: human CHT allosteric activation; B-score at 10 µM; AID 488977; 310,000 compounds, 0.49% hits; Q9GZV3; CHT-expressing cells, membrane potential dye, choline EC20; hits give high values; LV-AA mutant CHT in HEK293 cells;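 active means initial fluorescence not abnormally high and integrated response B-score, plate-corrected, over 3 SD above library mean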
Of the large screens only hits and unclear results are named; the others gave an inactive call. In the library only some 1.7% were active in any assay of this set; here they are far more common.

COc1ccc(CNC(=O)c2ccc(-c3c(C)noc3C)c3ccoc23)cc1OC	none (no result: CHT inh, MIN6 prolif, CHT allo act)
COc1ccc(C(C)NCCC(c2ccc(OC(C)C)cc2)c2ccccc2OC)cc1 (centres undefined)	CHT allo act 7.7 (no result: H9c2 TAG inh)
COC(=O)c1ccc(=O)c2nc3/c(=C/O)c(O)cc(=O)c3[nH]c12	none (no result: MIN6 prolif, H9c2 TAG inh)
COc1ccc(CCNc2c3ccccc3nc3ccccc23)cc1OC	H9c2 TAG inh 55
CCn1cc(C(=O)NCCCN2CC(C)CC(C)C2)c(=O)c2cc(S(=O)(=O)N(C)C)ccc21 (centres undefined)	none (no result: H9c2 TAG inh)
CCCc1cc(NCCCn2ccnc2)n2nc(C)c(-c3ccccc3)c2n1	CHT inh -7.1
COc1ccc2sc(N(CCCN(C)C)C(=O)c3ccc(S(=O)(=O)N4CCc5ccccc5C4)cc3)nc2c1	none
CCc1nnc(NC(=O)CSc2nc(C)cs2)s1	none (no result: H9c2 TAG inh)
CCOC(=O)/C(C#N)=C1\SS/C(=C(/C#N)C(=O)OCC)S1	CHT inh -5.5 (no result: H9c2 TAG inh)
Cc1ccc(C2OC34CCCCCC3C(C#N)(C(=N)O4)C2(C#N)C#N)cc1 (centres undefined)	MIN6 prolif 9.0 (no result: H9c2 TAG inh)
Cc1cc2[nH]c3c(c[n+](C)c4ccccc34)c2cc1C	H9c2 TAG inh 127
COc1ccc(CNc2nc(NCc3ccc(OC)cc3)n(S(C)(=O)=O)n2)cc1	none
CCOC(=O)C(C#N)=C1CCC=C(C)C1	none (no result: CHT inh, MIN6 prolif, CHT allo act)
CC(C)(C)C(=O)Nc1nc(=S)ss1	CHT inh -5.5
Cc1ccc(NC(=O)CC(O)(C(F)(F)F)C(F)(F)F)c(Br)c1	CHT inh -5.2 (no result: H9c2 TAG inh)
COc1ccc(N(C(=O)Cc2cccs2)C(C(=O)NC2CCCC2)c2ccncc2)cc1 (centres undefined)	none (no result: H9c2 TAG inh)
C=C(C)COc1ccc(-c2n[nH]c(C)c2-c2ccc(OC)c(OC)c2)c(O)c1	H9c2 TAG inh 56
O=C(NCC(=O)N(CCc1ccccc1)C(C(=O)NC1CCCC1)c1cccnc1)c1ccco1 (centres undefined)	none
O=C(COC(=O)c1ccccc1NC(=O)c1ccccc1)c1ccc([N+](=O)[O-])cc1	CHT allo act 6.4
COc1ccc(Nc2cccccc2=O)cc1	none
COC(=O)[C@]1(Cc2ccccc2)N[C@H](CN(C)S(=O)(=O)c2ccc(C(C)(C)C)cc2)[C@@H]2C(=O)N(Cc3ccccc3)C(=O)[C@@H]21	none (no result: CHT inh, CHT allo act)
CC1CCN(S(=O)(=O)c2ccc3c(c2)C(=NO)c2cc(S(=O)(=O)N4CCC(C)CC4)ccc2-3)CC1	H9c2 TAG inh 84
C=CCOc1ccc(/C=C2\SC(=S)N(NS(=O)(=O)c3ccccc3)C2=O)cc1	CHT inh -6.2 (no result: H9c2 TAG inh)
O=C(CCN1CCc2ccccc2C(c2ccccc2)C1)c1ccc2c(c1)OCCO2 (centres undefined)	CHT inh -8.9
COc1ccc(NC(=O)Nc2nc(C(N)C3CCCCC3)cs2)cc1 (centres undefined)	none (no result: CHT inh, MIN6 prolif, CHT allo act)
COc1cc2c(C(=O)NCCCN3CC(C)CC(C)C3)cn(CC(C)C)c(=O)c2cc1OC (centres undefined)	CHT inh -5.8
Nc1ccc(C(=O)N/N=C\c2cc(N=Nc3cccc4ccccc34)ccc2O)cc1	H9c2 TAG inh 56
Cc1cc(NCCCN2CCOCC2)n2ncc(-c3ccc(Cl)cc3)c2n1	none (no result: H9c2 TAG inh)
Cc1nn(Cc2c(Cl)cccc2Cl)c(C)c1NC(=O)c1cn(-c2ccccc2)nc1-c1ccccc1	H9c2 TAG inh 50
Cc1ccc(-c2cc(C(=O)N/N=C/c3c(C)nn(-c4ccccc4)c3C)[nH]n2)cc1	H9c2 TAG inh 69 (no result: CHT inh, MIN6 prolif, CHT allo act)
Cc1cc(C)c2sc(N(CCCN(C)C)C(=O)c3ccc(S(=O)(=O)N4CCc5ccccc5C4)cc3)nc2c1	H9c2 TAG inh 54
CC(C)NC[C@@H](O)c1ccc(O)c(O)c1	none
COC(=O)c1sccc1NC(=O)c1cccc(OC)c1	none
CN1CCN(CCCNC(=O)c2cn(C3CCCCC3)c(=O)c3c2c2ccccc2n3C)CC1	CHT inh -5
CC(C)(C)c1nnc(NC(=O)Nc2ccc(Cl)cc2)s1	none
Oc1c(C(Nc2nccs2)c2ccc(C(F)(F)F)cc2)ccc2cccnc12 (centres undefined)	H9c2 TAG inh 60 (no result: CHT inh, MIN6 prolif, CHT allo act)
CN(C)CCCN1c2ccc3ccccc3c2Sc2cccc(Cl)c21	none (no result: CHT inh, MIN6 prolif, CHT allo act)
COC(=O)CCC[C@H]1CC2(C[C@H](CCCO[Si](C)(C)C(C)(C)C)N1C(=O)OC(C)(C)C)OCCO2	none (no result: CHT inh, CHT allo act)
O=C1C=CC(=O)c2c(O)c(N3CCN(CCOCCO)CC3)c(Br)c(O)c21	H9c2 TAG inh 101 (no result: CHT inh, MIN6 prolif, CHT allo act)
Cc1ccccc1NC(=O)Nc1nc(C(N)C2CCCCC2)cs1 (centres undefined)	none (no result: CHT inh, MIN6 prolif, CHT allo act)
CCOC(=O)c1ccc(NS(=O)(=O)c2c(C)[nH]c(C)c2C(=O)N2CCCCC2)cc1	none (no result: H9c2 TAG inh)
